In the library only some 3% were active in any assay of this set; here they are far more common.
SENP8 block-1 – SENP8 protease inhibition; Q96LD8; purified SENP8, Z-RLRGG-aminoluciferin cleavage, luminescence; inhibition, % at 10 µM; 1.2% of 330,000 active; in the data active = inhibition above about 50%
TRAIL sens C8 – caspase-8 TRAIL sensitization; NB7+C8 cells + TRAIL, ATPlite viability luminescence; inhibition (viability loss, TRAIL sensitization), % at 10 µM; 1% of 360,000 active;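 active = compounds causing at least 50% loss of cell viability in the single-dose screen, relative to plate controls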
SENP6 block – blocks the human protease SENP6 | inhibition, % at 10 µM | 1.8% of 330,000 active | Recombinant SENP6 catalytic domain, aminoluciferin luminescence | AID 2599;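 active = inhibition above about 50% at the single tested dose, limit read from the data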;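 note: plate controls were DMSO wells with enzyme for no effect and DMSO wells lacking enzyme for full effect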
PPC-1+TRAIL kill – compounds killing PPC-1 cancer cells with TRAIL present (potentiator screen, no TRAIL-free arm); PPC-1 cells + TRAIL, ATPLite viability luminescence; cell killing (% activity), % at 4 µM or 5 µM; 0.41% of 220,000 active; AID 1443;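 active = cell killing above 50% in the first pass at 4 µM, then a duplicate retest at 5 µM averaging 50% or more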;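 note: plate controls were cells with TRAIL plus DMSO for no effect and medium-only wells lacking cells for full effect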
SENP7 inh – SENP7 protease inhibition; recombinant SENP7, Z-RLRGG-aminoluciferin luminescence, 40 min; inhibition, % at 5 µM; 1.5% of 330,000 active; AID 434973;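 active = inhibition above about 50% at the single test dose, limit read from the data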;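 note: plate controls were DMSO with enzyme for no effect and no enzyme buffer wells for full effect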
Target sequence (Q9BQF6 706-1050 limits assumed): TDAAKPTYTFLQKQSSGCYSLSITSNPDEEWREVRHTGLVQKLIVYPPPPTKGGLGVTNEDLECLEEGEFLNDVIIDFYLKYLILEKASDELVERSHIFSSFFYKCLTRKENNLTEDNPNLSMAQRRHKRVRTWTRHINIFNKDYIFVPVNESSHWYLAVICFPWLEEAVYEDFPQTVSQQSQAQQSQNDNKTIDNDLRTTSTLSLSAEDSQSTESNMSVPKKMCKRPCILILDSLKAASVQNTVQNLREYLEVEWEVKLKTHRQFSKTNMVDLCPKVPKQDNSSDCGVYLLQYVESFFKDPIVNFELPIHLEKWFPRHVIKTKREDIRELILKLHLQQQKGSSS
SENP8 block-2 – inhibitors of human SENP8 protease; recombinant SENP8, Nedd8 substrate fluorescence; inhibition, % at 20 µM; 0.64% of 360,000 active; in the data active = inhibition mostly above about 40%, no sharp cut-off; inactive = mostly below about 27%
SENP8 confirm – human SENP8 inhibition, confirmed; 40% of 6,200 active; inhibition, % at 12.5 µM; Recombinant SENP8, Z-RLRGG-aminoluciferin luminescence, 60 min; shares compounds with SENP7 inh;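 active = mean inhibition across replicates above about 50%, limit read from the data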
SENP6 confirm – human SENP6 inhibition, confirmed | shares compounds with SENP7 inh | recombinant SENP6, Z-RLRGG-aminoluciferin luminescence | inhibition, % at 12.5 µM | 58% of 6,200 active | AID 488915
SENP7 conf – human SENP7 inhibition, confirmed; inhibition, % at 12.5 µM; shares compounds with SENP7 inh; recombinant SENP7, Z-RLRGG-aminoluciferin luminescence, 40 min; 69% of 6,200 active
Casp3 select – caspase-3 inhibition (SENP selectivity assay); shares compounds with SENP7 inh; purified caspase-3, Z-DEVD-aminoluciferin luminescence, 60 min; inhibition, % at 12.5 µM; 60% of 6,200 active; AID 488918;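 active = mean inhibition above about 50%, limit read from the data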;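 note: plate controls were enzyme with DMSO for no effect and wells without caspase-3 for full effect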
Target sequence (P42574 28-227 limits assumed): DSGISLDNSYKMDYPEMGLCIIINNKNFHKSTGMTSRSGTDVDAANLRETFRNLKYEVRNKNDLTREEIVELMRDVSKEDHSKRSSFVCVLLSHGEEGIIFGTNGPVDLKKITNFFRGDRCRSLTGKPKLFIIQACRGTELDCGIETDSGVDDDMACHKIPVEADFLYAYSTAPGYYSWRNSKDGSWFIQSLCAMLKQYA
SENP luc ctr – luminescence interference (SENP counter-screen) | 39% of 6,200 active | inhibition, % at 12.5 µM | shares compounds with SENP7 inh | Pre-incubated SENP8/Z-RLRGG-aminoluciferin, luciferase luminescence interference;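 active = mean inhibition above about 50% when retested at one dose, limit read from the data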;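 note: plate controls were DMSO wells with completed reaction for no effect and substrate without enzyme for full effect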
Starred values were filed as active, the others as inactive; i = inactive; · = not tested or not shown.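 Rule for the calls, unless noted: active = mean inhibition above about 50% in the one-dose retest (limit read from the data); inactive = the rest.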

SMILES | SENP8 block-1 | TRAIL sens C8 | SENP6 block | PPC-1+TRAIL kill | SENP7 inh | SENP8 block-2 | SENP8 confirm | SENP6 confirm | SENP7 conf | Casp3 select | SENP luc ctr
O=C(c1cc(-c2ccc(Cl)c(Cl)c2)on1)N1CCCCC1 | 14 | 0 | 35 | 18 | 57* | 10 | 20 | 20 | 24 | 12 | 5
COc1ccc(CCn2c(N)c(C(=O)NCc3ccco3)c3nc4ccccc4nc32)cc1 | 14 | -44 | 25 | 2 | 19 | -361 | · | · | · | · | ·
CN(C)S(=O)(=O)Oc1cccc(C(=O)Nc2ccc(Cl)c(Cl)c2)c1 | 55* | 22 | 64* | 8 | 38 | 5 | 11 | 67* | 86* | 15 | 10
CC(C(=O)O)n1c2ccccc2c2cnn(C)c(=O)c21 (stereo not drawn) | -7 | -1 | -4 | · | 0 | -33 | · | · | · | · | ·
O=P(c1ccccc1)(c1ccccc1)C(O)c1cccs1 (stereo not drawn) | · | 2 | · | · | · | 6 | · | · | · | · | ·
O=C1c2ccccc2C(=O)N1CCOc1ccccc1Cl | 37 | -32 | 51* | · | 59* | 9 | 32 | 48 | 78* | 47 | 56*
CCOc1ccc2nc(NC(=S)N(C)C)sc2c1 | 49 | 13 | 77* | 12 | 57* | 14 | 71* | 69* | 92* | 58* | 82*
O=C(O)c1cccc(-n2cc(-c3cccc(C(F)(F)F)c3)cn2)c1 | 78* | -30 | 85* | · | 59* | 22 | -6 | 87* | 97* | 11 | 91*
O=C1/C(=C/c2cccs2)Cc2ccccc21 | 84* | 0 | 91* | -5 | 92* | 7 | 83* | 91* | 99* | 87* | 70*
COc1ccc(-c2cc3ncnc(Cl)c3s2)cc1 | 84* | 48 | 83* | · | 46 | -313 | -22 | 34 | 48 | 40 | 12
Brc1ccc(-c2nc(-c3ccncc3)no2)o1 | -17 | 8 | 32 | 8 | 4 | 21 | · | · | · | · | ·
COc1ccc(C2=NN(CN3C(=O)C(=O)c4ccccc43)C(c3ccc(Br)cc3)C2)cc1 (stereo not drawn) | -5 | -1 | -10 | -21 | 81* | 5 | -12 | -8 | 2 | 4 | 0
CCOC(=O)c1ccc2nc(NC(=O)c3cccs3)sc2c1 | 92* | 30 | 56* | 35 | 96* | -446 | -23 | 50 | 86* | 51* | 14
CN(C(=O)c1ccc(NC(=O)Cc2ccc(NC(=O)C3CCCN(S(=O)(=O)c4cccc([N+](=O)[O-])c4)C3)cc2)cc1)C1CCCC1 (stereo not drawn) | · | -10 | · | · | · | 9 | · | · | · | · | ·
CC(=O)c1ccc(NC(=O)CC2Nc3cccc4cccc(c34)NC2=O)cc1 (stereo not drawn) | 50* | -2 | 89* | -5 | 56* | -9 | 8 | 7 | -6 | -6 | -13
COC(=O)c1ccc(N/C=C/C(=O)c2ccccc2)cc1 | 75* | 55* | 90* | · | 96* | -348 | -23 | -11 | 1 | -3 | -2
N#C/C(=C\c1cc(Cl)ccc1O)C(=O)NC1CCCCC1 | -4 | -10 | -8 | 10 | 5 | -13 | · | · | · | · | ·
Cc1ccc(S(=O)(=O)N2C[C@H]3[C@H]4C(=O)N(c5ccccc5)C(=O)[C@H]4CC(=O)[C@H]3[C@@H]2c2cccc3ccccc23)cc1 | · | -7 | · | · | · | 16 | · | · | · | · | ·
COc1ccc(CC(=O)Nc2ccc(-c3cn4ccccc4n3)cc2)cc1 | -14 | 23 | -3 | 37 | -13 | i | · | · | · | · | ·
N/C(=N\OC(=O)c1ccc(Br)cc1)c1cccc([N+](=O)[O-])c1 | -19 | -3 | 22 | · | 16 | 8 | · | · | · | · | ·
CCOC(=O)[C@@H]1[C@H]2COc3ccc(Br)cc3[C@@H]2N2C(=O)N(c3ccc(C(F)(F)F)cc3)C(=O)[C@]12C | -5 | 14 | 0 | · | -6 | 20 | · | · | · | · | ·
CCOC(=O)COc1ccc(-c2nnc(-c3ccccc3)o2)cc1 | 26 | 49* | 79* | 32 | 74* | -35 | 49 | 49 | 68* | 72* | 14
O=C(Cc1ccc(Cl)cc1)N1CCC2(CC1)NCCc1[nH]cnc12 | -4 | 5 | -19 | · | 1 | 5 | · | · | · | · | ·
CCC(C)[C@H](NC(=O)[C@H](Cc1ccccc1)n1c(=O)[nH]c2ccccc2c1=O)C(=O)N1CCC[C@@H]1C(=O)O (stereo partly drawn) | -3 | 4 | 0 | · | -1 | 29 | · | · | · | · | ·
Cn1c(=O)c2c(O)c(Cc3ccccc3)c(=O)[nH]c2n(C)c1=O | 4 | -21 | 61* | -15 | 29 | 7 | 42 | 39 | 66* | 64* | 8
SMILES | SENP8 block-1 | TRAIL sens C8 | SENP6 block | PPC-1+TRAIL kill | SENP7 inh | SENP8 block-2 | SENP8 confirm | SENP6 confirm | SENP7 conf | Casp3 select | SENP luc ctr
COc1ccc(NC(=O)OC(C)C)cc1 | 30 | 3 | 55* | 20 | 25 | 32 | 24 | 34 | 71* | 75* | 35
COc1cc(/C=C2\SC(=S)N(NC(C)=O)C2=O)ccc1OC(=O)c1ccco1 | 21 | 15 | 14 | · | -13 | 22 | · | · | · | · | ·
CCCCc1ccc(N=N/C(C(=O)Nc2cc(OC)c(NC(C)=O)cc2OC)=C(/C)O)cc1 | -6 | -4 | 2 | 2 | 3 | 17 | · | · | · | · | ·
O=[N+]([O-])c1ccc2nc(-c3ccccc3)[nH]c2c1 | 79* | 12 | 82* | 16 | 85* | 16 | 6 | 81* | 95* | 83* | 82*
CC(C)(C)c1ccc(C(=O)N2CCC2(C)C(=O)NCc2ccc3c(c2)OCO3)cc1 (stereo not drawn) | · | 0 | · | · | · | 24 | · | · | · | · | ·
Cc1ccc(NC(=O)COC(=O)c2c(-c3ccccc3)noc2C)c(C)c1 | 11 | -6 | -3 | · | 8 | 9 | · | · | · | · | ·
COc1cccc(/C(C)=N/N=C(\C)c2cccc(OC)c2)c1 | 61* | -21 | 81* | · | 66* | 13 | 43 | 56* | 85* | 55* | 41
Cc1c(C(=O)N2CCc3ccccc3C2)oc2ccccc12 | 3 | 0 | 25 | · | 5 | 11 | · | · | · | · | ·
O=C(CCCN1C(=O)S/C(=C/c2ccccc2)C1=S)Nc1ccc(C(=O)O)cc1 | 72* | 3 | 66* | · | 45 | 12 | 11 | 52* | 72* | 46 | 20
COc1ccc(C(=O)NNC(=O)C(=O)Nc2ccc(C)cc2)cc1 | -10 | 12 | -20 | · | -8 | 16 | · | · | · | · | ·
NC(N)=Nc1nc2cc([N+](=O)[O-])ccc2o1 | -13 | 1 | 12 | -3 | -1 | 8 | · | · | · | · | ·
